Consider 8 compounds from PubChem BioAssay (NCI).

The panel holds about 79,000 compounds, 15% with a hit somewhere; the sample as a whole holds those more often. Unmarked numbers belong to inactive results. Calls of active or inactive are those of the source. No stated cut-off is given here; in the data, active means growth inhibition above about 70%; inactive means the rest.

The nature of test [1]: NCI Yeast Anticancer Drug Screen. Data for the rad50 strain (AID 155).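 Further: 0% = growth of vehicle-only cultures of the same strain.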 As to conditions: S. cerevisiae rad50 strain growth inhibition, hits give high values. The method, boiled down: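 A DNA repair-deficient yeast mutant serves as the test organism; compound-induced growth inhibition is calculated against vehicle-treated cells.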
The nature of test [2]: NCI Yeast Anticancer Drug Screen. Data for the mec2-1 strain (AID 157). The conditions noted are these: S. cerevisiae mec2-1 strain, hits give high values. The method, boiled down: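 Each compound was tested on mec2-1 yeast, a strain altered in DNA damage repair or cell cycle control. Growth inhibition is reported relative to vehicle.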
The nature of test [3]: NCI Yeast Anticancer Drug Screen. Data for the sgs1 mgt1 strain (AID 161).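 Further: 0% = growth of cultures given vehicle only.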 The conditions noted are these: S. cerevisiae sgs1 mgt1 strain, hits give high values. The method, boiled down: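 Mutant yeast exposed to compound; growth scored against vehicle-only wells.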
The nature of test [4]: NCI Yeast Anticancer Drug Screen. Data for the cln2 rad14 strain (AID 165).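 Further: 0% = growth equal to vehicle treated cultures.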 The conditions noted are these: S. cerevisiae cln2 rad14 strain, hits give high values. The gist of the method: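 Test compounds were added to cln2 rad14 yeast cultures; inhibition of growth was then determined by comparison with vehicle treatment.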
A short description of test [5]: NCI Yeast Anticancer Drug Screen. Data for the bub3 strain (AID 167). As to conditions: S. cerevisiae bub3 mutant strain, hits give high values. The gist of the method:
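Inhibition values come from growth of compound-treated mutant yeast normalised to vehicle-treated controls.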

A short description of test [6]: NCI Yeast Anticancer Drug Screen. Data for the mlh1 rad18 strain (AID 175). The conditions noted are these: S. cerevisiae mlh1 rad18 strain growth inhibition, hits give high values. The method, boiled down:
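Inhibition values reflect reduced growth of mutant yeast versus vehicle-treated controls following compound exposure; the mutations affect DNA damage repair.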

[7] abbreviates: at 5.0 µM (retest, dose inferred, filed as 0.5).
Setting [8] is: at 50.0 µM (retest, dose inferred, filed as 5.0).

On to `O=C(NCCCl)N1CCC(CN=c2cc3n(-c4ccc(Cl)cc4)c4ccccc4nc-3cc2Nc2ccc(Cl)cc2)CC1`, for which the growth inhibition in test [1] (setting [7]) is -33%; in test [1] (setting [8]), 99% (active); in test [1] (at 50.0 µM), 98.6% (active); in test [2] (setting [7]) it was -5%; in test [2] (setting [8]), 99% (active); in test [2] (at 50.0 µM), 98.5% (active). Besides, the growth inhibition in test [3] (setting [7]) was -22%; in test [3] (setting [8]) it was 99% (active); in test [3] (at 50.0 µM), 98.7% (active); in test [4] (setting [7]), -56%; in test [4] (setting [8]) it was 99% (active); in test [4] (at 50.0 µM), 98.3% (active). Also, the growth inhibition was -11% in test [5] (setting [7]); 99% (active) in test [5] (setting [8]); 98.4% (active) in test [5] (at 50.0 µM); -34% in test [6] (setting [7]); 98% (active) in test [6] (setting [8]); 99% (active) in test [6] (at 50.0 µM).

As to `COC(=O)CCc1c(Cc2ccc[nH]2)[nH]c(C(=O)OCc2ccccc2)c1C`, the growth inhibition in test [1] (setting [7]) was -20%; in test [1] (setting [8]), 91% (active); in test [1] (at 50.0 µM), 55%; in test [2] (setting [7]), -12%; in test [2] (setting [8]), 92% (active); in test [2] (at 50.0 µM) it was 71% (active). The growth inhibition in test [3] (setting [7]) was -12%; in test [3] (setting [8]), 94% (active); in test [3] (at 50.0 µM), 69%; in test [4] (setting [7]) it was -32%; in test [4] (setting [8]), 95% (active); in test [4] (at 50.0 µM), 77.5% (active). Besides, the growth inhibition was -35% in test [5] (setting [7]); 92% (active) in test [5] (setting [8]); 76.3% (active) in test [5] (at 50.0 µM); -5% in test [6] (setting [7]); 94% (active) in test [6] (setting [8]); 74.8% (active) in test [6] (at 50.0 µM).

On to `N#Cc1ccc(OC(=O)Nc2c(Cl)cccc2Cl)cc1`, for which the growth inhibition in test [1] (setting [7]) was 46%; in test [1] (setting [8]) it was 41%; in test [1] (at 50.0 µM), 80.4% (active); in test [2] (setting [7]) it was 36%; in test [2] (setting [8]), 42%; in test [2] (at 50.0 µM), 82.2% (active). Also, the growth inhibition is 44% in test [3] (setting [7]); 53% in test [3] (setting [8]); 86.2% (active) in test [3] (at 50.0 µM); 34% in test [4] (setting [7]); 45% in test [4] (setting [8]); 83.9% (active) in test [4] (at 50.0 µM). Moreover, the growth inhibition in test [5] (setting [7]) is 31%; in test [5] (setting [8]), 70% (active); in test [5] (at 50.0 µM) it was 84.3% (active); in test [6] (setting [7]), 47%; in test [6] (setting [8]) it was 50%; in test [6] (at 50.0 µM) it was 83.5% (active).

`COc1ccc2nc3cc(Cl)ccc3c(Nc3nccs3)c2c1`: the growth inhibition was 14% in test [1] (setting [7]); 90% (active) in test [1] (setting [8]); 95.1% (active) in test [1] (at 50.0 µM); 12% in test [2] (setting [7]); 93% (active) in test [2] (setting [8]); 70% (active) in test [2] (at 50.0 µM). Moreover, the growth inhibition in test [3] (setting [7]) is 13%; in test [3] (setting [8]), 90% (active); in test [3] (at 50.0 µM), 94.4% (active); in test [4] (setting [7]), 9%; in test [4] (setting [8]), 87% (active); in test [4] (at 50.0 µM), 58.5%. Further, the growth inhibition in test [5] (setting [7]) is 6%; in test [5] (setting [8]), 96% (active); in test [5] (at 50.0 µM), 94.5% (active); in test [6] (setting [7]) it was 6%; in test [6] (setting [8]), 94% (active); in test [6] (at 50.0 µM), 88.2% (active).

In the case of `CC(CCC(=O)O)(Nc1ccc([N+](=O)[O-])cc1[N+](=O)[O-])C(=O)O` (centres undefined), the growth inhibition in test [1] (setting [7]) is 51%; in test [1] (setting [8]) it was 99% (active); in test [1] (at 50.0 µM), 99.2% (active); in test [2] (setting [7]), 41%; in test [2] (setting [8]), 100% (active); in test [2] (at 50.0 µM), 99.6% (active). Besides, the growth inhibition was 52% in test [3] (setting [7]); 99% (active) in test [3] (setting [8]); 99.1% (active) in test [3] (at 50.0 µM); 18% in test [4] (setting [7]); 100% (active) in test [4] (setting [8]); 91.9% (active) in test [4] (at 50.0 µM). The growth inhibition was 34% in test [5] (setting [7]); 100% (active) in test [5] (setting [8]); 98.8% (active) in test [5] (at 50.0 µM); 57% in test [6] (setting [7]); 100% (active) in test [6] (setting [8]); 98.8% (active) in test [6] (at 50.0 µM).

As for `FC(F)(F)c1[nH]nc(-c2ccc(Cl)cc2)c1N=NN1CCOCC1`, the growth inhibition is 98% (active) in test [1] (setting [7]); 96% (active) in test [1] (setting [8]); 94.6% (active) in test [1] (at 50.0 µM); 99% (active) in test [2] (setting [7]); 94% (active) in test [2] (setting [8]); 95.8% (active) in test [2] (at 50.0 µM). Further, the growth inhibition in test [3] (setting [7]) was 99% (active); in test [3] (setting [8]), 94% (active); in test [3] (at 50.0 µM), 95.4% (active); in test [4] (setting [7]) it was 99% (active); in test [4] (setting [8]), 98% (active); in test [4] (at 50.0 µM), 91.2% (active). Besides, the growth inhibition is 99% (active) in test [5] (setting [7]); 98% (active) in test [5] (setting [8]); 82.5% (active) in test [5] (at 50.0 µM); 99% (active) in test [6] (setting [7]); 97% (active) in test [6] (setting [8]); 93.6% (active) in test [6] (at 50.0 µM).

Consider `O=c1[nH]c2ccccc2c2oc3ccccc3c12`, for which the growth inhibition in test [1] (setting [7]) is -14%; in test [1] (setting [8]), 83% (active); in test [1] (at 50.0 µM), 63.5%; in test [2] (setting [7]) it was -10%; in test [2] (setting [8]), 71% (active); in test [2] (at 50.0 µM), 51.5%. For the same compound, the growth inhibition in test [3] (setting [7]) is -4%; in test [3] (setting [8]) it was 69%; in test [3] (at 50.0 µM) it was 64.5%; in test [4] (setting [7]) it was 18%; in test [4] (setting [8]), 32%; in test [4] (at 50.0 µM), 25.4%. Further, the growth inhibition was -10% in test [5] (setting [7]); 88% (active) in test [5] (setting [8]); 46.5% in test [5] (at 50.0 µM); -18% in test [6] (setting [7]); 94% (active) in test [6] (setting [8]); 68.3% in test [6] (at 50.0 µM).

For the compound `Oc1ccc[nH]c1=S`, the growth inhibition in test [1] (setting [7]) was 19%; in test [1] (setting [8]), 18%; in test [1] (at 50.0 µM), 18.4%; in test [2] (setting [7]), 6%; in test [2] (setting [8]), 12%; in test [2] (at 50.0 µM), 12.2%. Moreover, the growth inhibition in test [3] (setting [7]) was 3%; in test [3] (setting [8]), -34%; in test [3] (at 50.0 µM) it was 85.2% (active); in test [4] (setting [7]), 8%; in test [4] (setting [8]), -4%; in test [4] (at 50.0 µM), -8.7%. The growth inhibition in test [5] (setting [7]) was 13%; in test [5] (setting [8]) it was -2%; in test [5] (at 50.0 µM), 74.5% (active); in test [6] (setting [7]), 23%; in test [6] (setting [8]), 12%; in test [6] (at 50.0 µM) it was 90.9% (active).
